Results filed as inconclusive are left out. The source made the active and inactive calls. Unless noted, calls follow the shape of the full dose curve.
Each compound was assayed against Androgen receptor (Homo sapiens) (UniProt P10275) (assay: qHTS assay for small molecule agonists of androgen receptor signaling (AID 588515; active = well fitted curve in the direction sought with a large enough effect in the signal ratio, with a control signal flat; the % refers to the signal ratio; also: potency is read from the fitted curve at half-maximal effect; as to activation: % is scaled to controls: 0 for no effect and ±100 for the full control effect)). Conditions: AR-UAS-bla HEK293, beta-lactamase ratio, agonist 16 h; activation: stronger effect = higher value.
Procedure, shortened: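 EC50 and efficacy came from Hill fits of titrations (up to 92 uM) normalized to 30 nM R1881 as 100% and DMSO as 0%. Compound exposure was 16 h at 37 C on AR-UAS-bla HEK293 cells, with a 405/460/530 nm CCF4 fluorescence read.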

Androgen receptor (Homo sapiens), sequence (P10275 whole entry, looked up): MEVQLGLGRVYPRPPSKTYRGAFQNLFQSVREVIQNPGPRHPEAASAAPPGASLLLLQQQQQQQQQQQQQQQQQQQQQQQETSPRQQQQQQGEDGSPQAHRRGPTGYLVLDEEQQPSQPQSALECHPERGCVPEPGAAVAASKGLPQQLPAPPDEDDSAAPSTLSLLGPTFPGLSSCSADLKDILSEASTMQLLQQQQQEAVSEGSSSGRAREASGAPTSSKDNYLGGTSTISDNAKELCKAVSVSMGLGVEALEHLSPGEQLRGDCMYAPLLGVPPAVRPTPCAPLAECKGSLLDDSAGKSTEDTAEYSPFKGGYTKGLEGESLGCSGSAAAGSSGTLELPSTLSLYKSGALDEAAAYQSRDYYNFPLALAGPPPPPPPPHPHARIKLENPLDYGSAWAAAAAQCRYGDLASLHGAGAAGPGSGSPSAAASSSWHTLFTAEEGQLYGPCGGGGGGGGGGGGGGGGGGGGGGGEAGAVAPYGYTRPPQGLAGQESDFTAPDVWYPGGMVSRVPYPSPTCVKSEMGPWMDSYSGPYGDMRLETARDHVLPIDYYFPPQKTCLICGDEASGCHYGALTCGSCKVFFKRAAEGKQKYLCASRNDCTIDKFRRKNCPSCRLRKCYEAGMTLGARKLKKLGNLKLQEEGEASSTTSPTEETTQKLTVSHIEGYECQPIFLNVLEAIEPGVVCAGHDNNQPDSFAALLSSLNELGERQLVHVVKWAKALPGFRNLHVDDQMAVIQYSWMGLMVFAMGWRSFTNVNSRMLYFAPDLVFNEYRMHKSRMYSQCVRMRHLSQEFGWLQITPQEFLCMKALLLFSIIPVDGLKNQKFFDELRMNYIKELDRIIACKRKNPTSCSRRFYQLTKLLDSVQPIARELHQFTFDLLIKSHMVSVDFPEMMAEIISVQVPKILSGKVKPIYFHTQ

Row | Compound | activation | Potency
1 | COP(=S)(OC)Oc1ccc(Sc2ccc(OP(=S)(OC)OC)cc2)cc1 | -10.3% (inactive) | 
2 | O=C(NC(=O)c1c(F)cccc1F)Nc1cc(Cl)c(OC(F)(F)C(F)C(F)(F)F)cc1Cl (stereo unspecified) | -6.9% (inactive) | 
3 | CCC(=O)O[C@H]1CC[C@H]2[C@@H]3CCC4=CC(=O)CC[C@]4(C)[C@H]3CC[C@]12C |  | 0.0089 µM (active)

What follows are compounds tested against Androgen receptor (Homo sapiens) (UniProt P10275) (assay: qHTS assay for small molecule antagonists of androgen receptor signaling (AID 588516; active = well fitted curve in the direction sought with a large enough effect in the signal ratio, with a control signal flat, not every such curve was filed as active; the % refers to the signal ratio; also: % is scaled to controls: 0 for no effect and ±100 for the full control effect)). Conditions: AR-UAS-bla HEK293, beta-lactamase ratio, antagonist mode, 16 h; series mostly up to 76.8 µM; activity change, negative = inhibition: at the top concentration.
Procedure, shortened: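 Cells were plated and incubated 5 h, compounds added in titration, then R1881 (10 nM final) as agonist. After 16 h at 37 C, CCF4 substrate was loaded for 2 h at room temperature and fluorescence measured.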

Row | Compound | activity change, negative = inhibition
4 | COP(=S)(OC)Oc1ccc(Sc2ccc(OP(=S)(OC)OC)cc2)cc1 | -19.3% (inactive)
5 | O=C(NC(=O)c1c(F)cccc1F)Nc1cc(Cl)c(OC(F)(F)C(F)C(F)(F)F)cc1Cl (stereo unspecified) | -17.9% (inactive)
6 | Oc1ccc(Cl)cc1Cc1cc(Cl)ccc1O | -31.1% (inactive)

Each compound was assayed against Glucocorticoid receptor (Homo sapiens) (UniProt P04150) (assay: qHTS assay for small molecule agonists of glucocorticoid receptor signaling (AID 588532; active = well fitted curve in the direction sought with a large enough effect in the signal ratio, with a control signal flat; the % refers to the signal ratio;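 also: 100% = dexamethasone at 0.1 µM and 0% = DMSO only wells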)). Conditions: HeLa MMTV-bla, beta-lactamase ratio, agonist, 18 h; stronger effect = higher value; percent of dexamethasone control, DMSO zero.
Procedure, shortened: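 Cells were plated and rested 3-5 h at 37 C, compounds were added in titration and incubated 18 h, then CCF4 substrate was loaded for 2 h at RT before reading blue/green fluorescence. EC50 came from Hill-equation fitting.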

Glucocorticoid receptor (Homo sapiens), sequence (P04150 whole entry, looked up): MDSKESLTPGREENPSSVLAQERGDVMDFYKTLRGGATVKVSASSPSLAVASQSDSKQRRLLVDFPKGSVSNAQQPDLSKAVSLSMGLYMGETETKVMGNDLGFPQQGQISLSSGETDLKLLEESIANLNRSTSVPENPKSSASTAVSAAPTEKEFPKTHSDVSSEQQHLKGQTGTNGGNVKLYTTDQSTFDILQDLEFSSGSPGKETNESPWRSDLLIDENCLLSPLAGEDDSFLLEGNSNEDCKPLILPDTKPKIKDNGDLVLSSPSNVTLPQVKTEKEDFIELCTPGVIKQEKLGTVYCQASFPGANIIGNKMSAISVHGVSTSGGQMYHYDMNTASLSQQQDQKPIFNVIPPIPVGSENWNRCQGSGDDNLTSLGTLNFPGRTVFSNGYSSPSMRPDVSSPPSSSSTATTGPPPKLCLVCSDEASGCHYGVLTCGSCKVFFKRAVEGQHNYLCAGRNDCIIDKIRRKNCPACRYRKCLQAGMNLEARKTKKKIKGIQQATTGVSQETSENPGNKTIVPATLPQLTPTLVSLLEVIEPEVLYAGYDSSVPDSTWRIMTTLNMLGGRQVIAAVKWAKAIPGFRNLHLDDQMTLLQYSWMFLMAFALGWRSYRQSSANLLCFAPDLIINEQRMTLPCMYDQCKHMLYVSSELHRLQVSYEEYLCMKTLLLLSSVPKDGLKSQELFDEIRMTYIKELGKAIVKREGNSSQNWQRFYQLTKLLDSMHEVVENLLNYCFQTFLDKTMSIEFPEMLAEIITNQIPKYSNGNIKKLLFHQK

Row | Compound | activation
7 | O=C(NC(=O)c1c(F)cccc1F)Nc1cc(Cl)c(OC(F)(F)C(F)C(F)(F)F)cc1Cl (stereo unspecified) | 15.8% (inactive)
8 | CCOP(=S)(OCC)O/N=C(\C#N)c1ccccc1 | -3.68% (inactive)
9 | O=C(CCl)c1ccc(Cl)cc1Cl | -10.9% (inactive)

The compounds below were run against Glucocorticoid receptor (Homo sapiens) (UniProt P04150) (assay: qHTS assay for small molecule antagonists of glucocorticoid receptor signaling (AID 588533; active = well fitted inhibition curve with a large enough effect in the signal ratio, with a control signal flat, not every such curve was filed as active; the % refers to the signal ratio;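 also: cells stimulated with 2 nM dexamethasone as agonist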; also: potency is read from the fitted curve at half-maximal effect; as to activity change, negative = inhibition: % is scaled to controls: 0 for no effect and ±100 for the full control effect)). Conditions: HeLa MMTV-bla, GRE beta-lactamase ratio, antagonist mode, 18 h; series mostly up to 76.8 µM; activity change, negative = inhibition: at the top concentration.
Procedure, shortened: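 Antagonist-mode qHTS: compound titrations added to GRE-bla HeLa cells, then dexamethasone 2 nM final; 18 h, 37 C. CCF4 FRET fluorescence normalized to dexamethasone and DMSO; IC50 from Hill fit.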

Row | Compound | Potency | activity change, negative = inhibition
10 | CCC(=O)O[C@H]1CC[C@H]2[C@@H]3CCC4=CC(=O)CC[C@]4(C)[C@H]3CC[C@]12C | 31.6 µM (active) | 
11 | CCOP(=S)(OCC)O/N=C(\C#N)c1ccccc1 |  | 15.8% (inactive)
12 | O=C(CCl)c1ccc(Cl)cc1Cl | 14.1 µM (active) | 

These compounds were tested against Peroxisome proliferator-activated receptor delta (Homo sapiens) (UniProt Q03181) (assay: qHTS assay for small molecule agonists of peroxisome proliferator-activated receptor delta signaling (AID 588534;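 also: 0% = DMSO basal wells and 100% = positive control agonist at 10 µM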)). Conditions: HEK293T PPARdelta-UAS-bla, beta-lactamase ratio, 18 h; series mostly up to 76.7 µM; activation: at the top concentration.
Procedure, shortened: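 Cell-based beta-lactamase reporter assay run in agonist mode: cells seeded and incubated 5 hrs at 37 C, compounds added and incubated 18 hrs at 37 C. CCF4 dye fluorescence read after 2 hrs at RT; EC50 and efficacy from Hill fits.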

Peroxisome proliferator-activated receptor delta (Homo sapiens), sequence (Q03181 whole entry, looked up): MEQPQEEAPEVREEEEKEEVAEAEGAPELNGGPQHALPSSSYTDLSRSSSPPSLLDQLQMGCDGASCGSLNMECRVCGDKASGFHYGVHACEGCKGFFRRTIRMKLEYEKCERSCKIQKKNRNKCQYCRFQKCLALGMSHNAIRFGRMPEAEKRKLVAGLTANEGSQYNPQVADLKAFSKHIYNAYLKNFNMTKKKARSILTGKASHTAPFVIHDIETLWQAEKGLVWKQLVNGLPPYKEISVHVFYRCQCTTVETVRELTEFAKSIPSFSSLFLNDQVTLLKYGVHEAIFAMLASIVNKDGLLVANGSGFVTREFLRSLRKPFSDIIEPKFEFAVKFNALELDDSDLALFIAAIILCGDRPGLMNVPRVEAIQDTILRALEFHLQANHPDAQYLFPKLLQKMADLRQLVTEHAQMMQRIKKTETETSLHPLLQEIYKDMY

Row | Compound | activation | outcome
13 | COP(=S)(OC)Oc1ccc(Sc2ccc(OP(=S)(OC)OC)cc2)cc1 | -5.06% (inactive) | 
14 | NCCNc1cccc2ccccc12 | -4.37% (inactive) | 
15 | O=C1C(c2[nH]c3ccccc3c2O)=Nc2ccccc21 | -7.81% (inactive) | 
16 | CCOc1ccccc1C(N)=O | 6.61% (inactive) | 
17 | C#C[C@]1(O)CC[C@H]2[C@@H]3CCc4cc(O)ccc4[C@H]3CC[C@@]21C |  | inactive
18 | Oc1ccc(/C=C/c2cc(O)cc(O)c2)cc1 | -13% (inactive) | 
19 | c1ccc2[nH]c(-c3cscn3)nc2c1 |  | inactive
20 | CCCCCC(N)=O | 5.04% (inactive) | 
21 | CCC(=O)O[C@H]1CC[C@H]2[C@@H]3CCC4=CC(=O)CC[C@]4(C)[C@H]3CC[C@]12C | 0.811% (inactive) | 
22 | Nc1ccc(N=Nc2ccccc2)c(N)n1 |  | inactive
23 | C=C[C@@]1(C)CC(=O)[C@]2(O)[C@@]3(C)[C@@H](O)CCC(C)(C)[C@@H]3[C@H](O)[C@H](OC(C)=O)[C@@]2(C)O1 | 1.54% (inactive) | 
24 | CCCCCCCCCCCC[N+](C)(C)Cc1ccccc1 | -10.6% (inactive) | 
25 | COc1ccc(C(Cl)=C(c2ccc(OC)cc2)c2ccc(OC)cc2)cc1 | -1.92% (inactive) | 
26 | CCCCC(CC)COC(=O)C(C#N)=C(c1ccccc1)c1ccccc1 (stereo unspecified) | 3.81% (inactive) | 
27 | Cn1cnc2c1c(=O)[nH]c(=O)n2C | 4.94% (inactive) | 
28 | CN(C)C(=O)Nc1ccc(Cl)c(Cl)c1 | -4.63% (inactive) | 
29 | CCN(CC)C(=O)c1cccc(C)c1 |  | inactive
30 | O=C1O[C@H]([C@@H](O)CO)C(O)=C1O |  | inactive
31 | Nc1ccn([C@H]2CC[C@@H](CO)O2)c(=O)n1 |  | inactive
32 | CCOP(=S)(OCC)O/N=C(\C#N)c1ccccc1 | 13.8% (inactive) | 

Row | Compound | activation | outcome
33 | Nc1ccc(S(=O)(=O)Nc2nccs2)cc1 | -2.34% (inactive) | 
34 | Cc1cc(C(C)(C)C)c(O)c(C(C)(C)C)c1 |  | inactive
35 | NS(=O)(=O)c1cc(C(=O)O)c(NCc2ccco2)cc1Cl |  | inactive
36 | C/C=C/c1ccc(O)c(OC)c1 |  | inactive
37 | CN(C)CCC(c1ccccc1)c1ccccn1 (stereo unspecified) | 2.09% (inactive) | 
38 | CCCCCCCC/C=C\CCCCCCCCN | -5.04% (inactive) | 
39 | CC(=O)OC/C=C(C)/C=C/C=C(C)/C=C/C1=C(C)CCCC1(C)C | -10.3% (inactive) | 
40 | O=C(CCl)c1ccc(Cl)cc1Cl | -3.5% (inactive) | 
41 | Oc1ccc(Cl)cc1Cc1cc(Cl)ccc1O |  | inactive
42 | O=C1c2cccc(O)c2C(=O)c2c(O)cccc21 | -10.2% (inactive) | 
43 | Cc1ccc(O)cc1 | -2.24% (inactive) | 
44 | CC(O)COc1ccccc1 (stereo unspecified) | 1.3% (inactive) | 
45 | FC(F)(F)C(Cl)Br (stereo unspecified) | 9.14% (inactive) | 
46 | CN(C)C(=S)SC(=S)N(C)C | -0.599% (inactive) | 
47 | CC1(C)[C@@H]2CC[C@@]1(C)C(=O)C2 | -4.9% (inactive) | 
48 | Cc1c(N(C)C)c(=O)n(-c2ccccc2)n1C |  | inactive
49 | C[C@]12CCC(=O)C=C1CC[C@@H]1[C@@H]2C(=O)C[C@@]2(C)[C@H]1CC[C@]2(O)C(=O)CO | -4.89% (inactive) | 
50 | CC(=O)Oc1ccc(C(c2ccc(OC(C)=O)cc2)c2ccccn2)cc1 | -12% (inactive) | 
51 | COc1cccc2c1C(=O)c1c(O)c3c(c(O)c1C2=O)C[C@@](O)(C(C)=O)C[C@@H]3O[C@H]1C[C@H](N)[C@H](O)[C@H](C)O1 | -2.47% (inactive) | 

Reference: PubChem BioAssay (NCATS)
